The text below walks through data of PubChem BioAssay.

Usually inhibition stands for the drop in the measured response relative to a control, in per cent.

Records with an inconclusive call do not appear. For some of these results: Measured potencies and affinities stand elsewhere. Activity calls are given as the source filed them. Unless noted, no rule for the calls is given here.

Assay [1] addresses ATP-dependent translocase ABCB1 (Homo sapiens) (UniProt P08183). Kind of assay: MDR1 (ABCB1) efflux transporter inhibition, cell-based (AID 377; in the data active = fluorescence slope change above about 50%). To be noted: MDR1-expressing cells, fluorescent substrate accumulation slope; stronger effect = higher value; concentration not given here.
Assay [2] in a line: polyglutamine-triggered caspase-3 activation inhibitors, cell-based (AID 1583). To be noted: polyglutamine-induced caspase-3 activation, cell assay; stronger effect = higher value;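 tested at 10 µM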.
Assay [3] is described as follows: suppressors of polyQ aggregation in yeast, 75Q-TubU reporter (AID 1593). To be noted: Yeast 75Q polyglutamine aggregation reporter.
Assay [4] can be described thus: rescue of polyQ-huntingtin neuronal dysfunction in worms, whole organism, C. elegans mechanosensory neurons, N-terminal huntingtin (AID 1599). The note with it: touch response, stronger effect = higher value.
Assay [5] is described as follows: inhibitors of mitochondrial cytochrome c release, biochemical, purified mitochondria (AID 1603).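 Also: mouse liver mitochondria challenged with calcium chloride; signal normalized to the plate average as 100%.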 To be noted: stronger effect = lower value.
Assay [6] can be described thus: inhibitors of polyQ protein aggregation (AID 1604). The note with it: polyglutamine-induced protein aggregation inhibition assay; stronger effect = higher value; tested at 2.5 µM.
A short description of assay [7]: enhancers of glutamate uptake in motor neurons, MN-1 cell line (AID 1612).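 Also: tested at 1 µM final; 0% = mean of DMSO vehicle wells on each plate; positive means more glutamate uptake than control and negative means less.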 To be noted: MN-1 motor neuron cells, stronger effect = higher value.
Assay [8] is described as follows: reducers of polyQ inclusions in PC12 cells, cell-based, NGF-treated PC12, GFPQ80 (AID 1614).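 Also: lower means fewer inclusions and 0 means no inclusions at all.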 To be noted: PC12 NGF-treated GFP-polyQ80 inclusion reduction.
The nature of assay [9]: suppressors of polyglutamine aggregation in yeast, 75Q-TubH (AID 1616). The note with it: S. cerevisiae 75Q-TubH polyglutamine aggregation suppression; stronger effect = higher value.
Assay [10] is described as follows: hESC survival regulators, cell-based (AID 493140).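 Also: cells exposed to compounds for four days before counting.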 The note with it: human embryonic stem cell survival screen; stronger effect = higher value.
Assay [11] is described as follows: circadian clock period modulators, cell-based, LOPAC library, luminescence reporter (AID 2774).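 Also: values are relative to mean of DMSO wells on each plate.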 The note with it: circadian reporter cells, at 7 µM, actives lie on both sides.

ATP-dependent translocase ABCB1 (Homo sapiens), sequence (P08183 whole entry, looked up): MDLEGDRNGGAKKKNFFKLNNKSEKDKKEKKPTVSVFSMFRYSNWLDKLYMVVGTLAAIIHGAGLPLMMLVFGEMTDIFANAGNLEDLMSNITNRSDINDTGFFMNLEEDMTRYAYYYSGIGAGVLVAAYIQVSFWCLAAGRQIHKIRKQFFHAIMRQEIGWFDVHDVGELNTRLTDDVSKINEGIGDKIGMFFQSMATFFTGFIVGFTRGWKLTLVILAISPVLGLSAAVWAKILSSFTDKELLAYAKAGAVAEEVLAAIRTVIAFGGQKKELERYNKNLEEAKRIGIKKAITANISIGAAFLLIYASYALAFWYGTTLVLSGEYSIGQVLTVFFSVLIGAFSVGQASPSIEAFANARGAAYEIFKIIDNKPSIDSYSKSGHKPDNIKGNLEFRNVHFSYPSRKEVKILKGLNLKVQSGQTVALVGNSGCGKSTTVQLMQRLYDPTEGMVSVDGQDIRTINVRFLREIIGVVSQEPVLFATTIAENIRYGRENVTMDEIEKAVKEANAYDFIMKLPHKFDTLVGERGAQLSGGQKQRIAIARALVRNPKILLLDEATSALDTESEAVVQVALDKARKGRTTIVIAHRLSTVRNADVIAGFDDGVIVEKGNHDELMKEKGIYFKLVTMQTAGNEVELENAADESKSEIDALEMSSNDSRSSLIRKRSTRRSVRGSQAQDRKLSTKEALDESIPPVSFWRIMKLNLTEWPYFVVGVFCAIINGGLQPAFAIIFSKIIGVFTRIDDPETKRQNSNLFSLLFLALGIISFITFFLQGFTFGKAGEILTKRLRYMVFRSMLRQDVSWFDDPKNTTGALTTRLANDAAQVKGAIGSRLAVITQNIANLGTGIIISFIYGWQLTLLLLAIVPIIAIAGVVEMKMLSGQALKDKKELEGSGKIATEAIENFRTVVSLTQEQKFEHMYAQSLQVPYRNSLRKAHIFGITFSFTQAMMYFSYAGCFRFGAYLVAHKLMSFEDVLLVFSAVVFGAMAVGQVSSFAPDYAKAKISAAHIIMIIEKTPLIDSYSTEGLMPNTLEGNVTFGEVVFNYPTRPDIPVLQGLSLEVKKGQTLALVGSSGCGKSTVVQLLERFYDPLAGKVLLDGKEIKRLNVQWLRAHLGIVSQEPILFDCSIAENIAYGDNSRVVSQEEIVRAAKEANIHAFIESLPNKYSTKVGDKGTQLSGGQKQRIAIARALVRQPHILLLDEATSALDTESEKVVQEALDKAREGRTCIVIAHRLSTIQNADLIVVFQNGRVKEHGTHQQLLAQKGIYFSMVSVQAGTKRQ

For the molecule `Cc1ncc([N+](=O)[O-])n1CCO`, the fluorescence slope change in [1] was 22.4% (inactive). For the same molecule, the inhibition in [2] is -3.1%. In assay [3], this molecule registered a score of 1.16. In assay [4], this molecule showed a rescue above control of 22.1. Besides, in assay [5], the cytochrome c release ratio was 0.97. Also, the inhibition of aggregation in assay [6] was 58.7%. The glutamate uptake change in [7] worked out at 20.8%. In assay [8], the inclusion score was 2. Further, in assay [9], the aggregation suppression score stood at 0.969. The survival in assay [10] is 10.8 (inactive).
Take `COc1ccc2c(c1)c(CC(=O)OCC(=O)O)c(C)n2C(=O)c1ccc(Cl)cc1`: the fluorescence slope change in [1] was 79% (active). In assay [2], the inhibition was -2.12%. The molecule further had a score in [3] of 0.67. In addition, in [4], the rescue above control is 4.6. The cytochrome c release ratio in assay [5] is 1.11. Further, the inhibition of aggregation in assay [6] was 77.8%. In addition, the glutamate uptake change in assay [7] was -11%. Further, the inclusion score in assay [8] is 2. Moreover, the aggregation suppression score in [9] worked out at 0.866. In addition, in assay [10], the survival is 19.2 (inactive).
For the molecule `CC(=O)NO`, in assay [1], the fluorescence slope change was 25.2% (inactive). Further, in assay [2], the inhibition was 31.8%. The molecule further came in with a score in assay [3] of 1.13. The same molecule displayed a rescue above control in assay [4] of -5.59. The cytochrome c release ratio in assay [5] amounted to 0.77. For the same molecule, the inhibition of aggregation in [6] came out at 58.3%. Besides, in [7], the glutamate uptake change came to 11.3%. In addition, in assay [8], the inclusion score amounted to 2. The molecule also displayed an aggregation suppression score in [9] of 1.09.
For the molecule `NS(=O)(=O)c1cc(C(=O)O)c(NCc2ccco2)cc1Cl`, the fluorescence slope change in [1] is 19.9% (inactive). Also, in assay [2], the inhibition amounted to 10.9%. This molecule also came in with a score in assay [3] of 1.37. This molecule also yielded a rescue above control in [4] of -8.35. Further, the cytochrome c release ratio in assay [5] was 0.82. Also, in [6], the inhibition of aggregation is 3.24%. Further, the glutamate uptake change in assay [7] is -10.7%. This molecule also registered an inclusion score in [8] of 2. Besides, in [9], the aggregation suppression score is 0.957. Further, in assay [10], the survival was 10.1 (inactive).
Regarding `CCN(CC)CCOC(=O)C(Cc1cccc2ccccc12)CC1CCCO1` (centres undefined), the fluorescence slope change in assay [1] was 91.9% (active). Besides, in assay [2], the inhibition is -17.5%. Further, the score in assay [3] was 1.25. Also, the rescue above control in assay [4] stood at 1.39. In addition, in [5], the cytochrome c release ratio was 1.11. The inhibition of aggregation in assay [6] was 22.2%. The glutamate uptake change in [7] is -20.3%. For the same molecule, the inclusion score in assay [8] was 2. This molecule showed an aggregation suppression score in assay [9] of 1.03. In [10], the survival was 5.33 (inactive).
On to `CCOC(=O)c1ccc(N)cc1`, for which the fluorescence slope change in assay [1] is 53.5% (active). The inhibition in assay [2] is -9.37%. Also, the score in [3] was 1.06. In assay [4], this molecule returned a rescue above control of -11.4. Moreover, the cytochrome c release ratio in assay [5] was 0.65. The inhibition of aggregation in assay [6] was determined as 53%. For the same molecule, the glutamate uptake change in [7] was found to be 13.1%. In assay [8], this molecule came in with an inclusion score of 1.5. For the same molecule, the aggregation suppression score in [9] was 1.18. For the same molecule, the survival in assay [10] is 3.58 (inactive).
Turning to `CCN(CC)CCNC(=O)c1cc(Br)c(N)cc1OC`, the fluorescence slope change in assay [1] is 8.5% (inactive). Further, the inhibition in [2] was found to be 15.4%. This molecule came in with a score in [3] of 1.41. The same molecule displayed a rescue above control in assay [4] of 5.76. For the same molecule, the cytochrome c release ratio in [5] came out at 0.92. Also, the inhibition of aggregation in [6] was 24.2%. Moreover, the glutamate uptake change in [7] is -4.45%. In [8], this molecule returned an inclusion score of 2. The molecule also registered an aggregation suppression score in assay [9] of 1.35. Moreover, in assay [10], the survival is 5.42 (inactive).
In the case of `Cc1onc(-c2ccccc2Cl)c1C(=O)N[C@@H]1C(=O)N2[C@@H]1SC(C)(C)[C@@H]2C(=O)O`, the fluorescence slope change in [1] was 68% (active). Further, the inhibition in [2] is -3.1%. The molecule also returned a score in assay [3] of 1.4. In addition, in assay [4], the rescue above control was 1.76. For the same molecule, in assay [5], the cytochrome c release ratio is 1.27. The inhibition of aggregation in assay [6] came to 77%. Besides, the glutamate uptake change in assay [7] is -4.39%. This molecule also registered an inclusion score in assay [8] of 2. The aggregation suppression score in assay [9] worked out at 1.08. Moreover, the survival in assay [10] was 24.6 (inactive).
`N[C@@H](Cc1ccc(O)c(O)c1)C(=O)O`: the inhibition in assay [2] was -16.6%. For the same molecule, the score in assay [3] is 1.55. In assay [4], this molecule gave a rescue above control of 6.71. Moreover, the cytochrome c release ratio in assay [5] came to 0.96. The inhibition of aggregation in [6] is 83.3%. In addition, in [7], the glutamate uptake change was -2.7%. For the same molecule, the inclusion score in assay [8] stood at 2. This molecule also came in with an aggregation suppression score in assay [9] of 1.67. Also, in [11], the period change is 0.105 h (inactive). The survival in assay [10] is 9.67 (inactive).
In the case of `CCOc1ccc(Cc2nccc3cc(OCC)c(OCC)cc23)cc1OCC`, the fluorescence slope change in [1] was 86.8% (active). Moreover, the inhibition in assay [2] was found to be 34.8%. Further, the score in [3] is 1.54. The molecule further came in with a rescue above control in assay [4] of -2.91. Moreover, the cytochrome c release ratio in [5] worked out at 1.13. The inhibition of aggregation in [6] is -10.6%. The glutamate uptake change in assay [7] was 33.7%. The same molecule had an inclusion score in assay [8] of 2. Further, the aggregation suppression score in assay [9] turned out to be 1.07. The survival in [10] is 5.17 (inactive).
On to `NCCCC[C@H](N[C@@H](CCc1ccccc1)C(=O)O)C(=O)N1CCC[C@H]1C(=O)O`, for which, in [1], the fluorescence slope change was 60.6% (active). Also, in [2], the inhibition was -0.18%. The score in assay [3] is 0.98. Further, the rescue above control in assay [4] was -7.67. Also, the cytochrome c release ratio in [5] was determined as 1.03. Besides, the inhibition of aggregation in [6] was 45.6%. In assay [7], the glutamate uptake change came to 1.96%. Further, in assay [8], the inclusion score came out at 2. This molecule also came in with an aggregation suppression score in assay [9] of 0.836. In addition, in [10], the survival is 16.8 (inactive).
